Hit rate of the full screen: of about 390,000 compounds, about 17,000 (4.4%) were called active. A call without a number means that no potency is given here. Roughly 8% stayed inconclusive and do not appear here. Calls come from the whole dose curve; as a rule, active = well fitted inhibition curve with a large enough effect; inconclusive = small, poorly fitted or top-dose-only effect; inactive = no such curve, though single readings can be large or run the other way. The sample as a whole holds a higher share of actives than the screen did.
Each molecule was assayed against Lysine-specific demethylase 4A (Homo sapiens) (UniProt O75164) (assay: qHTS Assay for Inhibitors of JMJD2A-Tudor Domain). Conditions: AlphaScreen JMJD2A-Tudor / H3K4me3 peptide binding; series mostly up to 114 µM.
Sequence of Lysine-specific demethylase 4A (Homo sapiens) (O75164 whole entry, looked up, the tested form may be a part): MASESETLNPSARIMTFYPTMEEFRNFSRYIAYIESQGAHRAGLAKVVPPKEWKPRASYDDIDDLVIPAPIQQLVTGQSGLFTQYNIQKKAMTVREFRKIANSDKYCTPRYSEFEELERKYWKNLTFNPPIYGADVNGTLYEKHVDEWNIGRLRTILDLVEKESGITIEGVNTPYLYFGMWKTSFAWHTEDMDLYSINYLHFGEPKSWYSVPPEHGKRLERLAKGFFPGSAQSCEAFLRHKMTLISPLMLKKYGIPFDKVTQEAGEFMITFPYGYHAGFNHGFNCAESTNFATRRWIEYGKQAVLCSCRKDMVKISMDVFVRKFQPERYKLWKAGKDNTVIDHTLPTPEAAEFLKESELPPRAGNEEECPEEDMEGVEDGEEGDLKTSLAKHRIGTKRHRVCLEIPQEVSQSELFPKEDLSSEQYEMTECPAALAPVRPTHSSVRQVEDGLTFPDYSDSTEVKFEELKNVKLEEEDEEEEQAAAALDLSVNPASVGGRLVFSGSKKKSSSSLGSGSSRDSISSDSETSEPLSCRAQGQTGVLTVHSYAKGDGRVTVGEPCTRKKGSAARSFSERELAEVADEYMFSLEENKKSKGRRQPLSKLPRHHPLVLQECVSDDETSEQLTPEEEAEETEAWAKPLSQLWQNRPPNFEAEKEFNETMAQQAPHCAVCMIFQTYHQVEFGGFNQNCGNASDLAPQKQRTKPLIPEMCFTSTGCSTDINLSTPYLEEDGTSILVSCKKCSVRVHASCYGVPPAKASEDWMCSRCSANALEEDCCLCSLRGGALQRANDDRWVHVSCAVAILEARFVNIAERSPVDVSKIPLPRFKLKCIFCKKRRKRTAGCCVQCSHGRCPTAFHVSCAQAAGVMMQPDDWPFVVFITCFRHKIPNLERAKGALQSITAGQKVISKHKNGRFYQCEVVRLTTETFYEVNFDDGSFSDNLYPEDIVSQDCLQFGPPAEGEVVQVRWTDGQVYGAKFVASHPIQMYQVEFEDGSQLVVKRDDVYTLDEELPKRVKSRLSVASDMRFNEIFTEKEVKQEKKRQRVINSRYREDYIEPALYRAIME
Note: nearly all actives have a fitted effect of over 50% in size.
Potency is the fitted concentration of half-maximal effect.

Row | Compound | Potency
1 | CCOc1ccc(C(=O)c2cn(Cc3ccccc3OC)c3ccc(F)cc3c2=O)cc1 | inactive
2 | C#CCOCCOCCOCCNc1nc(N2CCN(C(=O)CCCCCCCCCCNC(=O)[C@H](CCCCN)n3cc(C)nn3)CC2)nc(N2CCN(C(=O)CCCCCCCCCCNC(=O)[C@H](CO)n3cc(CCCSC)nn3)CC2)n1 | 56.2 µM (active)
3 | Cc1cc2c(s1)c1cnn(Cc3cc(F)c(Cl)cc3Cl)c(=O)c1n2C | inactive
4 | CN(Cc1cccc2ncccc12)C(=O)CC1C(=O)NCCN1Cc1ccc(F)cc1 (stereo not given) | inactive
5 | CCOC(=O)c1ccc(N2C(=O)c3n[nH]c(C)c3C2c2ccc(O)c(OC)c2)cc1 (stereo not given) | inactive
6 | CC(C)c1ccc(C2C(C#N)=C(N)Oc3c2oc(CO)cc3=O)cc1 (stereo not given) | inactive
7 | COc1ccc(C)cc1NC(=O)CCc1c(C)nn(-c2ccc(N3CCOCC3)nn2)c1C | inactive
8 | Cc1ccc(Cl)cc1N1CCN(C(=O)c2cccn3c(=O)c4cc(Cl)ccc4nc23)CC1 | inactive
9 | COC(=O)c1cccc(NC(=O)c2cccc(N3C(=O)CCC3=O)c2)c1 | inactive
10 | CCOc1ccc(CNCc2c(C(=O)O)c(C)n(Cc3cccc(OC)c3)c2C)cc1OC | inactive
11 | Cc1ccc2c(c1)N(C(=O)Nc1ccc(Br)cc1F)CCO2 | inactive
12 | Cc1cc(C)nc(Nc2n[nH]c(-c3ccccc3N)n2)n1 | 2.24 µM (active)
13 | COc1cc(OC)cc(C(=O)Nc2c(C(=O)Nc3ccc(F)cc3)oc3ccccc23)c1 | inactive
14 | COc1cccc(OCCn2c(-c3ccc(Br)cc3)nc3ccccc3c2=O)c1 | inactive
15 | COc1ccc(-c2cc(C(F)(F)F)n3nc(-c4ccccc4)cc3n2)cc1OC | inactive
16 | Cc1ccc(CNC(=O)CSc2c(C)cnc3c2c(=O)n(C)c(=O)n3C)cc1 | inactive
17 | CC1CCC2(CC1)N=C(c1ccccc1)C(=O)N2CC(=O)Nc1ccc(F)c(Cl)c1 (stereo not given) | inactive
18 | COc1ccc(C2Nc3ccccc3C(=O)N2Cc2ccco2)cc1COc1cccc(NC(C)=O)c1 (stereo not given) | 50.1 µM (active)
19 | COC(=O)C(C)Oc1ccc2c(c1)O/C(=C\c1cccc(Br)c1)C2=O (stereo not given) | inactive
20 | CCOc1ccccc1C(=O)NC1(C(F)(F)F)NC(=O)N(CCc2ccc(OC)c(OC)c2)C1=O (stereo not given) | inactive
21 | Cc1nc(-c2ccccc2)sc1C(=O)/C=C/N(C)C | 44.7 µM (active)
22 | Cc1c(Cl)cccc1NC(=O)C(=O)NCCc1csc2nc(-c3ccccc3F)nn12 | inactive

Row | Compound | Potency
23 | CN(C)c1ccc(C(CC(=O)O)C(=O)O)cc1 (stereo not given) | inactive
24 | CC(=O)Nc1ccccc1NC(=O)c1cc(C)cc(C)c1 | 11.2 µM (active)
25 | CN1/C(=c2/s/c(=C3/C(=O)N(c4ccccc4)NC3=Nc3ccccc3)n(C)c2=O)C(C)(C)c2ccccc21 | 28.2 µM (active)
26 | COc1ccccc1NC(=O)c1cc(S(=O)(=O)NCCc2ccccc2)ccc1F | inactive
27 | O=C(NCCS(=O)(=O)N1CCN(c2ccc(F)cc2)CC1)c1ccccc1Br | inactive
28 | CCOc1ccc(NC(=O)Cn2cc(C(=O)c3ccc(C)cc3)c(=O)c3cc4c(cc32)OCCO4)cc1 | inactive
29 | CCCCN(CCCNC(=O)c1cc(Nc2ccccc2OC)nc2ccccc12)c1ccccc1 | inactive
30 | Cc1cccc(OCCCC(=O)Nc2sc3c(c2C(N)=O)CCC(C)C3)c1 (stereo not given) | inactive
31 | COc1ccc(Nc2ncc(C(=O)Nc3cc(C)ccc3OC)c3ccccc23)cc1 | inactive
32 | CCC(=O)N1CCc2cc(S(=O)(=O)NC(Cc3ccccc3)C(=O)NCc3ccccc3)ccc21 (stereo not given) | inactive
33 | S=c1[nH]nc(-c2ccc(Cl)cc2)n1CC1CCCO1 (stereo not given) | 8.91 µM (active)
34 | Cc1ccc2nc(-c3ccc(O)cc3)c(Nc3ccc4c(c3)OCO4)n2c1 | inactive
35 | COc1cccc(-c2nnc3n(CCc4ccccc4)c(=O)c4ccccc4n23)c1O | inactive
36 | O=C(CSc1nnc(-c2ccncc2)n1-c1ccccc1)Nc1ccc(Cl)c(Cl)c1 | inactive
37 | Cc1ccc(NC(=O)c2cccnc2C(=O)Nc2ccc(C)cc2)cc1 | inactive
38 | COc1ccc(-c2onc(C)c2C)cc1S(=O)(=O)NCCc1ccccc1 | inactive
39 | O=C(NNc1ccccn1)c1ccc(Cl)nc1 | 4.47 µM (active)
40 | Cc1ccc(NC(=O)c2ccc(CN3CC(=O)N4CCCCC4C3=O)cc2)c(Cl)c1 (stereo not given) | inactive
41 | CCCCN(CC)CCCNC(=O)c1nn(C)c2c1CSc1ccccc1-2 | inactive
42 | C=CCOc1ccc(/C=C2/C(=O)ON=C2C)cc1OCC | inactive
43 | Cc1cc([N+](=O)[O-])c(NC2CCCCC2)c([N+](=O)[O-])c1 | 25.1 µM (active)
44 | CC(=O)c1sc(N2C(=O)c3oc4ccccc4c(=O)c3C2c2ccc(C)cc2)nc1C (stereo not given) | inactive

Row | Compound | Potency
45 | OC(COc1ccc(CN2CCSCC2)cc1)CN1CCCCC1 (stereo not given) | inactive
46 | COc1ccccc1NC(=O)c1ccc2nc(N3C(=O)CCC3=O)sc2c1 | inactive
47 | O=C(NC1CC(=O)N(c2ccc(F)cc2)C1)C1CCCCC1 (stereo not given) | inactive
48 | COc1ccc([C@H]2CC(=O)C=C(c3ccc(CO)cc3)C2)cc1 | 28.2 µM (active)
49 | Cc1ccc(N2C(=O)CC(Sc3ncn[nH]3)C2=O)cc1 (stereo not given) | 28.2 µM (active)
50 | COc1ccc(-c2nc3scc(CCNS(=O)(=O)c4cc(F)ccc4OC)n3n2)cc1OC | inactive
51 | Cc1ccnc2nc(C(=O)Nc3nnc(-c4ccccc4)o3)nn12 | inactive
52 | CCn1c(=O)cc(OCC(=O)Nc2cc(Cl)c(OC)cc2OC)c2ccccc21 | inactive
53 | Cc1cc(F)ccc1S(=O)(=O)N1CCCOC1CNC(=O)C(=O)NCCC1=CCCCC1 (stereo not given) | inactive
54 | COc1ccccc1NC(=O)CSC1=Nc2ccccc2C2=NC(CC(=O)NCc3cccs3)C(=O)N12 (stereo not given) | inactive
55 | Cc1nnc(SCC(=O)NNC(=O)c2ccc(Cl)cc2)n1CC1CCCO1 (stereo not given) | inactive
56 | O=C(CCCn1c(=O)c2cccn2c2cccnc21)NCc1ccc(F)cc1 | inactive
57 | CCOC(=O)C1C(=O)NCC1c1ccccc1 (stereo not given) | inactive
58 | COc1cc(/C=C2\SC(=S)N(Nc3ncc(C(F)(F)F)cc3Cl)C2=O)cc(OC)c1OC | 44.7 µM (active)
59 | Cc1ccc(OCC(=O)Oc2ccccc2[N+](=O)[O-])cc1 | inactive
60 | Oc1ccccc1-c1nc2ccc(Cl)cn2c1Nc1ccc2c(c1)OCCO2 | inactive
61 | COc1ccc([C@H]2CC(=O)C=C(c3ccc(C)cc3)C2)cc1 | inactive
62 | Cc1ccc(NC(=O)CN2c3ccccc3S(=O)(=O)c3ccccc32)cc1F | inactive
63 | Oc1c(CN2CCN(c3ccc(F)cc3)CC2)cc(Cl)c2cccnc12 | 25.1 µM (active)
64 | O=C(Nc1nnc(C2CC(=O)N(c3ccc(Cl)cc3)C2)s1)c1ccco1 (stereo not given) | inactive
65 | Cc1ccc(Nc2ccc3cc(S(=O)(=O)N4CCCCC4)ccc3n2)cc1F | inactive
